Laboratory results: paper PMC11006913
Positions count from the first letter of the chain named.

What was measured:
Assay in all cases: PBM; 200 nM protein, PBS
Conditions in all cases: dsDNA, one strand shown
[1] = target: T1, PAX4 (Homo sapiens, UniProt O43316 9-242, R200K)
T1 sequence: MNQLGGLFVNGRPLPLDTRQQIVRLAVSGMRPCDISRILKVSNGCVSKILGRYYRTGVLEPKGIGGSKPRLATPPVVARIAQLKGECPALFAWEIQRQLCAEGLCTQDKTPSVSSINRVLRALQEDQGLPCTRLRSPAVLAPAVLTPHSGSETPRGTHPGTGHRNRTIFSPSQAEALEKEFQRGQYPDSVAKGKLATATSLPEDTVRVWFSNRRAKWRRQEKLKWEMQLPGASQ

[2] = target: T2, PAX4 (Homo sapiens, UniProt O43316 9-242)
T2 sequence: T1 sequence with K192R

[3] = target: ALX3 (Homo sapiens, UniProt O95076 139-225, N203Q)
[4] = target: T3, PAX4 (Homo sapiens, UniProt O43316 9-242, R200Q)
T3 sequence: T1 sequence with K192Q

[5] = target: T4, PAX4 (Homo sapiens, UniProt O43316 9-242, F177V)
T4 sequence: T1 sequence with F169V, K192R

[6] = target: ALX3 (Homo sapiens, UniProt O95076 139-225)
[7] = target: T5, PAX4 (Homo sapiens, UniProt O43316 9-242, F177Y)
T5 sequence: T1 sequence with F169Y, K192R

[8] = target: ALX3 (Homo sapiens, UniProt O95076 139-225, L168Q)
[9] = target: ALX3 (Homo sapiens, UniProt O95076 139-225, L168V)
[10] = target: T6, PAX4 (Homo sapiens, UniProt O43316 9-242, R227W)
T6 sequence: T1 sequence with K192R, R219W

[11] = target: ALX3 (Homo sapiens, UniProt O95076 139-225, N203S)
[12] = target: HOXD13 (Homo sapiens, UniProt P35453 263-343, T313R)
[13] = target: HOXD13 (Homo sapiens, UniProt P35453 263-343)
[14] = target: HOXD13 (Homo sapiens, UniProt P35453 263-343, T313A)
[15] = target: PITX2 (Homo sapiens, UniProt Q99697 72-157)
[16] = target: HOXA2 (Homo sapiens, UniProt O43364 129-215, R185T)
[17] = target: HOXA2 (Homo sapiens, UniProt O43364 129-215, R185K)
[18] = target: HOXA2 (Homo sapiens, UniProt O43364 129-215, Y150S)
[19] = target: HOXA2 (Homo sapiens, UniProt O43364 129-215)
[20] = target: T7, NKX2-6 (Homo sapiens, UniProt A6NCS4 118-204, R150C)
T7 sequence: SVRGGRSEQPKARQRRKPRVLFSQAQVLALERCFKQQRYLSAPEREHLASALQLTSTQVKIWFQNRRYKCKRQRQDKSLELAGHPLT

[21] = target: T8, NKX2-6 (Homo sapiens, UniProt A6NCS4 118-204)
T8 sequence: T7 sequence with C33R

[22] = target: T9, NKX2-6 (Homo sapiens, UniProt A6NCS4 118-204, F151L)
T9 sequence: T7 sequence with C33R, F34L

Chain of HOXD13 (Homo sapiens, UniProt P35453 263-343, T313R) (P35453 263-343 T313R): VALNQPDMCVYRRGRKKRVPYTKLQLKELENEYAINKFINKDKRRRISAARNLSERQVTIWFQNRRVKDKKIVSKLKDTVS
Chain of HOXD13 (Homo sapiens, UniProt P35453 263-343, T313A) (P35453 263-343 T313A): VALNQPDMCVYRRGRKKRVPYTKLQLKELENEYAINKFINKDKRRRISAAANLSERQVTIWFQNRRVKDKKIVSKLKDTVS
Chain of HOXD13 (Homo sapiens, UniProt P35453 263-343) (P35453 263-343): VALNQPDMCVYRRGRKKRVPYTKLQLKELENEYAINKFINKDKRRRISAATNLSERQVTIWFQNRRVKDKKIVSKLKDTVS
Chain of ALX3 (Homo sapiens, UniProt O95076 139-225, N203Q) (O95076 139-225 N203Q): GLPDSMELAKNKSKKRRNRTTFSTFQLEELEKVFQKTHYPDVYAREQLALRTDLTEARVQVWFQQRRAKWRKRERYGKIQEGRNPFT
Chain of HOXA2 (Homo sapiens, UniProt O43364 129-215) (O43364 129-215): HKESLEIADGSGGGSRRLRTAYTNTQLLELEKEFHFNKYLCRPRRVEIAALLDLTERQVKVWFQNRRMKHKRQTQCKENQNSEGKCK
Chain of HOXA2 (Homo sapiens, UniProt O43364 129-215, R185K) (O43364 129-215 R185K): as the sequence (O43364 129-215) above, with R57K counted along it
Chain of HOXA2 (Homo sapiens, UniProt O43364 129-215, Y150S) (O43364 129-215 Y150S): as the sequence (O43364 129-215) above, with Y22S counted along it
Chain of ALX3 (Homo sapiens, UniProt O95076 139-225, L168Q) (O95076 139-225 L168Q): as the sequence (O95076 139-225 N203Q) above, with L30Q, Q65N counted along it
Chain of HOXA2 (Homo sapiens, UniProt O43364 129-215, R185T) (O43364 129-215 R185T): as the sequence (O43364 129-215) above, with R57T counted along it
Chain of ALX3 (Homo sapiens, UniProt O95076 139-225) (O95076 139-225): as the sequence (O95076 139-225 N203Q) above, with Q65N counted along it
Chain of ALX3 (Homo sapiens, UniProt O95076 139-225, L168V) (O95076 139-225 L168V): as the sequence (O95076 139-225 N203Q) above, with L30V, Q65N counted along it
Chain of ALX3 (Homo sapiens, UniProt O95076 139-225, N203S) (O95076 139-225 N203S): as the sequence (O95076 139-225 N203Q) above, with Q65S counted along it

Question: How did the binding signal [1] turn out when CCAGGGGG was run?
Answer: 9.05 upbm affinity estimate (log intensity, higher = more binding, comparable within an allelic series)

Question: And the binding signal [2]?
Answer: 9.19 upbm affinity estimate (log intensity, higher = more binding, comparable within an allelic series)

Question: What about the binding signal [3] of the same sequence?
Answer: 7.64 upbm affinity estimate (log intensity, higher = more binding, comparable within an allelic series)

Question: What about the binding signal [4] of the same sequence?
Answer: 9.12 upbm affinity estimate (log intensity, higher = more binding, comparable within an allelic series)

Question: And the binding signal [5]?
Answer: 9.04 upbm affinity estimate (log intensity, higher = more binding, comparable within an allelic series)

Question: And the binding signal [6]?
Answer: 7.54 upbm affinity estimate (log intensity, higher = more binding, comparable within an allelic series)

Question: What about the binding signal [7] of the same sequence?
Answer: 9.08 upbm affinity estimate (log intensity, higher = more binding, comparable within an allelic series)

Question: And the binding signal [8]?
Answer: 7.58 upbm affinity estimate (log intensity, higher = more binding, comparable within an allelic series)

Question: And the binding signal [9]?
Answer: 7.54 upbm affinity estimate (log intensity, higher = more binding, comparable within an allelic series)

Question: And the binding signal [10]?
Answer: 9.06 upbm affinity estimate (log intensity, higher = more binding, comparable within an allelic series)

Question: What about the binding signal [11] of the same sequence?
Answer: 7.57 upbm affinity estimate (log intensity, higher = more binding, comparable within an allelic series)

Question: With CGGCTTTC as the sequence, how does the binding signal [1] read?
Answer: 9.21 upbm affinity estimate (log intensity, higher = more binding, comparable within an allelic series)

Question: And the binding signal [2]?
Answer: 9.26 upbm affinity estimate (log intensity, higher = more binding, comparable within an allelic series)

Question: What about the binding signal [12] of the same sequence?
Answer: 9.51 upbm affinity estimate (log intensity, higher = more binding, comparable within an allelic series)

Question: And the binding signal [4]?
Answer: 9.27 upbm affinity estimate (log intensity, higher = more binding, comparable within an allelic series)

Question: What about the binding signal [13] of the same sequence?
Answer: 9.48 upbm affinity estimate (log intensity, higher = more binding, comparable within an allelic series)

Question: What about the binding signal [5] of the same sequence?
Answer: 9.3 upbm affinity estimate (log intensity, higher = more binding, comparable within an allelic series)

Question: What about the binding signal [7] of the same sequence?
Answer: 9.24 upbm affinity estimate (log intensity, higher = more binding, comparable within an allelic series)

Question: What about the binding signal [14] of the same sequence?
Answer: 9.54 upbm affinity estimate (log intensity, higher = more binding, comparable within an allelic series)

Question: What about the binding signal [10] of the same sequence?
Answer: 9.29 upbm affinity estimate (log intensity, higher = more binding, comparable within an allelic series)

Question: GCGCCACC was tested. Which binding signal [1] did it give?
Answer: 9.38 upbm affinity estimate (log intensity, higher = more binding, comparable within an allelic series)

Question: And the binding signal [2]?
Answer: 9.4 upbm affinity estimate (log intensity, higher = more binding, comparable within an allelic series)

Question: What about the binding signal [4] of the same sequence?
Answer: 9.4 upbm affinity estimate (log intensity, higher = more binding, comparable within an allelic series)

Question: What about the binding signal [15] of the same sequence?
Answer: 7.93 upbm affinity estimate (log intensity, higher = more binding, comparable within an allelic series)

Question: What about the binding signal [5] of the same sequence?
Answer: 9.23 upbm affinity estimate (log intensity, higher = more binding, comparable within an allelic series)

Question: What about the binding signal [7] of the same sequence?
Answer: 9.26 upbm affinity estimate (log intensity, higher = more binding, comparable within an allelic series)

Question: What about the binding signal [10] of the same sequence?
Answer: 9.32 upbm affinity estimate (log intensity, higher = more binding, comparable within an allelic series)

Question: Which results are given for CGGAGCCG?
Answer: binding signal [1]: 9.19 upbm affinity estimate (log intensity, higher = more binding, comparable within an allelic series); binding signal [2]: 9.38 upbm affinity estimate (log intensity, higher = more binding, comparable within an allelic series); binding signal [16]: 7.43 upbm affinity estimate (log intensity, higher = more binding, comparable within an allelic series); binding signal [4]: 9.24 upbm affinity estimate (log intensity, higher = more binding, comparable within an allelic series); binding signal [17]: 10.1 upbm affinity estimate (log intensity, higher = more binding, comparable within an allelic series); binding signal [5]: 9.03 upbm affinity estimate (log intensity, higher = more binding, comparable within an allelic series); binding signal [7]: 9.04 upbm affinity estimate (log intensity, higher = more binding, comparable within an allelic series); binding signal [10]: 9.09 upbm affinity estimate (log intensity, higher = more binding, comparable within an allelic series); binding signal [18]: 10.4 upbm affinity estimate (log intensity, higher = more binding, comparable within an allelic series); binding signal [19]: 7.23 upbm affinity estimate (log intensity, higher = more binding, comparable within an allelic series)

Question: CAAGCCCC was tested. Which binding signal [1] did it give?
Answer: 9.27 upbm affinity estimate (log intensity, higher = more binding, comparable within an allelic series)

Question: What about the binding signal [2] of the same sequence?
Answer: 9.32 upbm affinity estimate (log intensity, higher = more binding, comparable within an allelic series)

Question: What about the binding signal [12] of the same sequence?
Answer: 9.5 upbm affinity estimate (log intensity, higher = more binding, comparable within an allelic series)

Question: What about the binding signal [4] of the same sequence?
Answer: 9.37 upbm affinity estimate (log intensity, higher = more binding, comparable within an allelic series)

Question: What about the binding signal [13] of the same sequence?
Answer: 9.54 upbm affinity estimate (log intensity, higher = more binding, comparable within an allelic series)

Question: What about the binding signal [5] of the same sequence?
Answer: 9.26 upbm affinity estimate (log intensity, higher = more binding, comparable within an allelic series)

Question: What about the binding signal [7] of the same sequence?
Answer: 9.29 upbm affinity estimate (log intensity, higher = more binding, comparable within an allelic series)

Question: What about the binding signal [14] of the same sequence?
Answer: 9.61 upbm affinity estimate (log intensity, higher = more binding, comparable within an allelic series)

Question: What about the binding signal [10] of the same sequence?
Answer: 9.3 upbm affinity estimate (log intensity, higher = more binding, comparable within an allelic series)

Question: Which binding signal [1] does the source give for ATTATTTC here?
Answer: 10.8 upbm affinity estimate (log intensity, higher = more binding, comparable within an allelic series)

Question: What about the binding signal [2] of the same sequence?
Answer: 11.1 upbm affinity estimate (log intensity, higher = more binding, comparable within an allelic series)

Question: What about the binding signal [4] of the same sequence?
Answer: 10.9 upbm affinity estimate (log intensity, higher = more binding, comparable within an allelic series)

Question: What about the binding signal [5] of the same sequence?
Answer: 10.4 upbm affinity estimate (log intensity, higher = more binding, comparable within an allelic series)

Question: Which results are given for CCGCCCCG?
Answer: binding signal [1]: 9.25 upbm affinity estimate (log intensity, higher = more binding, comparable within an allelic series); binding signal [2]: 9.35 upbm affinity estimate (log intensity, higher = more binding, comparable within an allelic series); binding signal [20]: 9.69 upbm affinity estimate (log intensity, higher = more binding, comparable within an allelic series); binding signal [4]: 9.16 upbm affinity estimate (log intensity, higher = more binding, comparable within an allelic series); binding signal [5]: 9.13 upbm affinity estimate (log intensity, higher = more binding, comparable within an allelic series); binding signal [7]: 9.21 upbm affinity estimate (log intensity, higher = more binding, comparable within an allelic series); binding signal [10]: 9.44 upbm affinity estimate (log intensity, higher = more binding, comparable within an allelic series)

Question: What does the source list for GCCCCACC?
Answer: binding signal [1]: 9.5 upbm affinity estimate (log intensity, higher = more binding, comparable within an allelic series); binding signal [2]: 9.33 upbm affinity estimate (log intensity, higher = more binding, comparable within an allelic series); binding signal [12]: 9.66 upbm affinity estimate (log intensity, higher = more binding, comparable within an allelic series); binding signal [4]: 9.38 upbm affinity estimate (log intensity, higher = more binding, comparable within an allelic series); binding signal [13]: 9.74 upbm affinity estimate (log intensity, higher = more binding, comparable within an allelic series); binding signal [5]: 9.19 upbm affinity estimate (log intensity, higher = more binding, comparable within an allelic series); binding signal [7]: 9.3 upbm affinity estimate (log intensity, higher = more binding, comparable within an allelic series); binding signal [14]: 9.8 upbm affinity estimate (log intensity, higher = more binding, comparable within an allelic series); binding signal [10]: 9.4 upbm affinity estimate (log intensity, higher = more binding, comparable within an allelic series)

Question: Which binding signal [1] does the source give for GCCTGTCC here?
Answer: 9.34 upbm affinity estimate (log intensity, higher = more binding, comparable within an allelic series)

Question: What about the binding signal [2] of the same sequence?
Answer: 9.22 upbm affinity estimate (log intensity, higher = more binding, comparable within an allelic series)

Question: What about the binding signal [16] of the same sequence?
Answer: 7.41 upbm affinity estimate (log intensity, higher = more binding, comparable within an allelic series)

Question: And the binding signal [3]?
Answer: 7.8 upbm affinity estimate (log intensity, higher = more binding, comparable within an allelic series)

Question: What about the binding signal [21] of the same sequence?
Answer: 9.8 upbm affinity estimate (log intensity, higher = more binding, comparable within an allelic series)

Question: What about the binding signal [4] of the same sequence?
Answer: 9.44 upbm affinity estimate (log intensity, higher = more binding, comparable within an allelic series)

Question: And the binding signal [17]?
Answer: 10.4 upbm affinity estimate (log intensity, higher = more binding, comparable within an allelic series)

Question: What about the binding signal [5] of the same sequence?
Answer: 9.3 upbm affinity estimate (log intensity, higher = more binding, comparable within an allelic series)

Question: What about the binding signal [6] of the same sequence?
Answer: 7.73 upbm affinity estimate (log intensity, higher = more binding, comparable within an allelic series)

Question: What about the binding signal [7] of the same sequence?
Answer: 9.34 upbm affinity estimate (log intensity, higher = more binding, comparable within an allelic series)

Question: What about the binding signal [8] of the same sequence?
Answer: 7.77 upbm affinity estimate (log intensity, higher = more binding, comparable within an allelic series)

Question: What about the binding signal [22] of the same sequence?
Answer: 9.38 upbm affinity estimate (log intensity, higher = more binding, comparable within an allelic series)

Question: What about the binding signal [9] of the same sequence?
Answer: 7.73 upbm affinity estimate (log intensity, higher = more binding, comparable within an allelic series)

Question: And the binding signal [10]?
Answer: 9.36 upbm affinity estimate (log intensity, higher = more binding, comparable within an allelic series)

Question: And the binding signal [18]?
Answer: 10.4 upbm affinity estimate (log intensity, higher = more binding, comparable within an allelic series)

Question: And the binding signal [11]?
Answer: 7.78 upbm affinity estimate (log intensity, higher = more binding, comparable within an allelic series)

Question: What about the binding signal [19] of the same sequence?
Answer: 7.48 upbm affinity estimate (log intensity, higher = more binding, comparable within an allelic series)
